An excerpt weighted towards active compounds, which were near 15% of everything screened.
TDP1 cell noCPT = qHTS for Inhibitors of human tyrosyl-DNA phosphodiesterase 1 (TDP1): qHTS in cells in absence of CPT; DT40 Tdp1-/- hTDP1 cells, no CPT, ATP luminescence, 48 h; AID 686978, 2013; Potency, µM (top dose mostly 46.2 µM), usual class: inhibitors; actives 15% (n = 420,000); further: nearly all actives have a fitted effect of over 55% in size
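Growth kinetics read by CellTiter-Glo luminescence after ≥48 hr at 37 °C. Cells: DT40 Tdp1-/- stably carrying human TDP1, 400 per well, compound exposure in the absence of CPT (DMSO vehicle).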
ELG1 DNA repair = ELG1-dependent DNA repair inhibition; Potency, µM (titrated, usually from 46.1 µM), actives largely listed as inhibitors; HEK293T ELG1-luciferase reporter, luminescence, 16 h; DNA damage induced by 5-fluorouridine; actives 2.3% (n = 330,000); further: nearly all actives have a fitted effect of over 55% in size
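Cells (2,000 per well) received 5-fluorouridine plus test compound or DMSO and were incubated 16 hr at 37 °C, 5% CO2. Luciferase activity was read by luminescence 30 min after ONE-Glo addition; signal suppression marked inhibition of damage-induced ELG1 function.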
VP16 counter = counter-screen for ROR gamma inhibitors: Gal4-VP16 reporter; Potency, µM (highest dose often 53.6 µM), hits mostly inhibitors; actives 3.5% (n = 310,000); Drosophila S2 Gal4-VP16 UAS-luciferase, luminescence, 20 h;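 further: Gal4-VP16 expression switched on by copper sulfate through the metallothionein promoter; nearly all actives have a fitted effect of over 50% in size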
DT40 TDP1 CPT = DT40-hTDP1 cell growth loss with CPT; chicken DT40 Tdp1-/-;hTDP1 cells + 20 nM CPT, ATP luminescence, 48 h; Potency, µM (highest dose often 46.2 µM), hits mostly inhibitors; actives 12% (n = 420,000); further: nearly all actives have a fitted effect of over 55% in size
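Chicken DT40 Tdp1-/- cells complemented with human TDP1, 400 cells/well, exposed to compounds plus 20 nM camptothecin for at least 48 h at 37 C; viability read as ATP content by CellTiter-Glo luminescence.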
12-LOX inh = blocks human arachidonate 12S-lipoxygenase | P18054 | purified 12hLO, xylenol orange hydroperoxide absorbance | Potency, µM (doses to about 108 µM), hits mostly inhibitors | actives 1.1% (n = 580,000) | AID 1671190
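Purified human 12hLO at 150 nM in 25 mM Hepes, 0.01% Triton X-100, pH 7.0, preincubated 15 min at room temperature with compound. Reaction started with 40 uM arachidonic acid, 30 min at room temperature. Hydroperoxide measured by Fe-xylenol orange, 573/405 nm absorbance ratio.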
RORgamma inh = blocks mouse ROR gamma transcriptional activity | actives 5.4% (n = 310,000) | Potency, µM (top dose mostly 53.6 µM), actives largely listed as inhibitors | Drosophila S2 Gal4-RORgamma UAS-luciferase reporter, 20 h; further: nearly all actives have a fitted effect of over 60% in size
Target sequence (P51450 whole entry, looked up, the tested form may be a part): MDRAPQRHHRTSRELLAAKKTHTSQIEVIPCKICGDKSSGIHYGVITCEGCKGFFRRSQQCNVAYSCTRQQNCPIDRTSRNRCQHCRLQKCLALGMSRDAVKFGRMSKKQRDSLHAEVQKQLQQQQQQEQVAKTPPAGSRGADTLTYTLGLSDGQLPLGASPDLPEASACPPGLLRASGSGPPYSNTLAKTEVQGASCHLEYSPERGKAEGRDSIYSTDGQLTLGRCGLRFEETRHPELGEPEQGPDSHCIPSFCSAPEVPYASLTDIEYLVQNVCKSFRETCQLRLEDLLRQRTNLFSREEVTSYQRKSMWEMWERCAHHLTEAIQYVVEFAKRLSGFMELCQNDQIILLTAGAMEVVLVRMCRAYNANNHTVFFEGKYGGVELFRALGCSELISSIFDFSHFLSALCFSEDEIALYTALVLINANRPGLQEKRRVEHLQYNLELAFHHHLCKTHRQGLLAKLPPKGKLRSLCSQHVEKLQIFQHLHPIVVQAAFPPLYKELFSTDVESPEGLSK
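Stable Schneider cell line, Gal4 DNA-binding domain fused to ROR gamma, UAS-luciferase. Cmpd 1 hr RT → CuSO4 700 uM final → 20 hr RT → luciferase reagent 10 min → luminescence.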
A number is an active result; n = inactive; u = inconclusive; x = no result shown; ! = not confirmed by another sample; [ ] = remark or other dose. The call rests on the fitted dose curve; in most records, active means well fitted curve in the direction sought with a large enough effect; inconclusive means small, poorly fitted or top-dose-only effect, or another doubt; inactive means no such curve, though single readings can be large; an effect the other way counts as inactive or inconclusive.

SMILES	TDP1 cell noCPT	ELG1 DNA repair	VP16 counter	DT40 TDP1 CPT	12-LOX inh	RORgamma inh
Cc1nc2ncnn2c(N2CCN(c3cccc(C(F)(F)F)c3)CC2)c1C	21µM	u	u	16µM	n	u
COc1ccc(-c2nc3ccccc3o2)cc1NC(=O)C(C)Oc1ccc(Cl)cc1Cl (stereo not given)	23µM	x	x	u	n	x
CCn1c(SCC(=O)N2CCc3ccccc3C2)nc2c1c(=O)n(C)c(=O)n2C	n	n	n	23µM	n	n[10 µM]
CNc1ccc2ncc(-c3ccc(OC)c(OC)c3)n2n1	2.1µM	x	x	2.6µM	n	x
CCCC(=O)NC1CCN(c2ccccc2S(=O)(=O)C(F)(F)F)CC1	x	x	x	x	n	x
COc1ccc(CNC(=S)N/N=C/c2ccc(OC)c(OC)c2)cc1	n	u	u	n	n	11µM
Cc1ccc(-c2cc(-c3ccc(F)cc3)c(C#N)c(N)n2)o1	u	n	u	u	7.08µM	n
CC(C)CCCCCCCCCCCCC(=O)NCC(=O)NC1C(C)OC(Nc2ncnc3nc[nH]c23)C(O)C1O (stereo not given)	0.033µM	x	x	0.021µM	n	x
COCCNC(=O)[C@@H]1C[C@H](Oc2ccccc2)CN1C(=O)CCc1ccccc1	x	x	x	x	n	x
CC(C)(C)c1ncc(-c2ccccc2)[nH]1	x	x	x	x	n[12.5 µM]	x
COc1ccccc1C(=O)N1CCCn2nc(C)c(-c3ccccc3Oc3ccccc3)c21	x	x	x	x	n	x
O=C(Nc1ccc(S(=O)(=O)N2CCCCC2)cc1)c1cc2c(=O)n3ccccc3nc2s1	x	x	x	x	n	x
O=C(O)COc1ccc(-c2nccc3c2C(=O)N(Cc2c[nH]c4ccccc24)CC(CNC(=O)Cc2ccccc2)O3)cc1 (stereo not given)	x	x	x	x	n	x
Cc1[nH]cnc1CSCCn1ccnc1-c1nccn1C	x	x	x	x	n	x
CCOc1cc(N2CCOCC2)c(OCC)cc1NC(=O)c1ccc(-n2ccnc2)c([N+](=O)[O-])c1	14.6µM	u	n	n	n	n
O=S1(=O)CCC(N2CCN(Cc3cccc(S(=O)(=O)N4CCOCC4)c3)CC2)C1 (stereo not given)	x	x	x	x	n	x
O=[S@]1Oc2ccccc2-c2ccccc21	13µM	x	x	u	u	x
C/C(N)=C(/C#N)C(=O)CSc1nc(C2CCCCC2)n(-c2ccccc2)n1	u	u	n	13µM!	n	n
O=C(C[C@@H]1C/C=C\CCCC(=O)OC[C@@H]2CCCN2C1=O)N[C@H](CO)Cc1ccccc1	n	n	x	n	n	x
COc1ccc(OCC(O)CN2CCc3ccccc3C2)cc1 (stereo not given)	n	n	n	n	n	n
COc1ccc2nc(C)cc(N/N=C/c3ccc(F)cc3)c2c1	0.92µM	u	5µM	1µM	u	4µM
O=C(c1ccccc1)c1nn(-c2ccccc2)c(=O)cc1C(F)(F)F	u	u	n	n	n	n
Cc1ccc(NC(=O)CCSc2nnc3ccccn23)cc1	u	n	n	n	n	n
COc1cc(NC(=O)COC(=O)c2ccc(C)c(S(=O)(=O)N3CCCCC3)c2)c(C)cc1[N+](=O)[O-]	u	8.2µM	n	u	n	n[10 µM]
Cc1ccccc1C(=O)OCC(=O)N(C)c1c(N)n(Cc2ccccc2)c(=O)[nH]c1=O	n	n	x	n	n	x
SMILES	TDP1 cell noCPT	ELG1 DNA repair	VP16 counter	DT40 TDP1 CPT	12-LOX inh	RORgamma inh
COc1ccc(C2=NOC(Cn3nc(C(=O)O)cc3-c3ccccc3)C2)cc1 (stereo not given)	n	n	n	n	u	n
O=C(Nc1cccc(NC(=O)c2ccc([N+](=O)[O-])o2)c1)c1ccco1	5.2µM	12µM	u	5.8µM	n	n
CN(Cc1ccccc1)C1CCCc2ccccc21 (stereo not given)	x	x	x	x	n	x
COc1ccc(N(C)C(=O)c2cc3c(s2)-c2ccccc2OC3)cc1	u	x	x	u	n	x
CC(C)(C)c1ccc(OCC(O)CN2CCN(C(=O)c3ccccc3)CC2)cc1 (stereo not given)	21µM	n	x	16µM	n	x
COc1ccccc1NS(=O)(=O)c1cc(NC(=O)C(C)C)ccc1N1CCCCC1	u	n	n	u	n	n
COc1cc(/C=C(/C#N)C(=O)Nc2cccc(C(F)(F)F)c2)cc(OC)c1OC	x	x	x	x	n	x
Cc1ccc(Cl)cc1NC(=O)Nc1cccc(-c2ccc(N3CCOCC3)nn2)c1	x	x	x	x	n	x
CNC(=O)CNC(=O)c1ccc(F)cc1Br	x	x	x	x	n	x
O=C(Nc1ccc(F)cc1F)N[C@H]1C[C@H]2C(=O)NC[C@@H](CCC(=O)N3CCc4ccccc43)N2C1	x	x	x	x	n	x
COc1ccc(NCC(=O)N/N=C(\C)c2cc3ccccc3o2)cc1	u	n	n	u	n	u
CC1CCN(S(=O)(=O)c2ccc3c(c2)N(CC(=O)NCCCN2CCCC(C)C2)C(=O)CS3)CC1 (stereo not given)	14.6µM!	u	n	14.6µM!	n	n
c1csc(-c2cc(CSc3nnc(-c4ccncc4)o3)no2)c1	x	x	x	x	n	x
CS(=O)(=O)c1ccccc1C(=O)Nc1ccc(-c2nc3ccccc3[nH]2)cc1	u	u	n	n	n	u
C[C@@H](C(=O)Nc1ccc2ccccc2c1)[C@@H]1C[C@@]1(C)[C@@H](NC(=O)Oc1ccc(F)cc1)c1ccccc1	x	x	n	x	x	n
COc1ccccc1NC(=O)c1ccccc1NC(=O)c1ccccc1C(=O)O	n	n	n	n	1.78µM	n[1.91 µM]
O=C(NCc1ccccc1)c1onc(CSc2ccccc2)c1C(=O)NCc1ccccc1	u	x	x	16µM	u	x
CC1(C)c2ccccc2N2CC(=O)NC21/C=C/c1ccco1 (stereo not given)	23µM	n	u	u	u	u
COc1ccc(C2CC(c3cccc(F)c3)=NN2c2ccc(S(N)(=O)=O)cc2)cc1 (stereo not given)	u	n	x	u	32µM	x
COc1ccccc1NC(=O)c1sc2nc(C)c(C(=O)Nc3ccc(C)cc3C)c(-c3ccc(Br)cc3)c2c1N	n	x	x	n	n	x
O=C1S/C(=C/c2ccc(N3CCOCC3)o2)C(=O)N1Cc1c(F)cccc1Cl	n	u	n	u	28µM	n
CCOC(=O)c1c(-c2ccc(C)cc2)csc1NC(=O)CCSc1nnc2ccccn12	23µM	u	n	23µM	n	u
C=CCN(C)C(=O)C[C@@H]1c2nc(NC(=O)c3c(F)cccc3F)sc2C[C@@H]2[C@](C)(CO)[C@H](O)CC[C@]21C	x	x	x	x	n	x
COc1ccccc1C(=O)Nc1c(C(=O)N2CCN(c3ccccc3F)CC2)oc2ccccc12	16.4µM	x	x	16.4µM	n	x
CN(CCC#N)c1ccc(/C=C/c2ccnc3ccccc23)cc1	2µM	x	x	0.79µM	x	x
O=C1C(=O)N(CNc2ccccn2)c2ccccc21	1.64µM	n	n	2.06µM	n	n
COc1ccc(OCC(=O)N(Cc2cccs2)c2ccc(OC)cc2)cc1	23.1µM	x	x	16.4µM	n	x
Cc1nnc(NCc2ccco2)c2ccccc12	n	n	n	n	n	n
CCOC(=O)[C@@H]1[C@H]2COc3cc(OC)ccc3[C@@H]2N2C(=O)N(c3ccc(OC)cc3)C(=O)[C@]12C	n	n	n	n	n	n
CCCCCNC(=O)C(c1ccc(C(F)(F)F)cc1)n1c(=O)c(-c2ccco2)nc2ccccc21 (stereo not given)	18µM	x	x	u	45µM	x

Source: PubChem
